Measurements: PubChem BioAssay (Tox21)
Inconclusive results are not listed. Calls of active or inactive are those of the source. Unless noted, the call rests on the fitted dose curve; in most records, active means well fitted curve in the direction sought with a large enough effect in the repeat runs; inconclusive means weak or mixed curves; inactive means no such curve, though single readings can be large; an effect the other way counts as inactive or inconclusive.

Tests used:
[1] = qHTS assay to identify small molecule antagonists of the estrogen related receptor (ERR) signaling pathway - cell viability counter screen (AID 1224818); further: potency means the concentration at half of the fitted maximal effect;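 further: viability measured after 17.5 h of compound exposure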
How it was run: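 Here, ERR cells are plated at 2,000 cells per well, allowed 6 h to attach, and treated with compounds in DMSO for 17.5 h at 37 C. CellTiter-Fluor is then added and fluorescence read after 30 min.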

[2] = qHTS assay to identify small molecule antagonists of the estrogen related receptor (ERR) signaling pathway (AID 1224819; further: nearly all actives have a fitted effect of over 50% in size; further: potency means the concentration at half of the fitted maximal effect)
How it was run: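 LOPAC library screened for antagonism as reduced One-Glo luminescence in ERR reporter cells (2,000/well). Compounds were added after 6 h pre-incubation and left 18 h at 37C; reading followed a 30 min room-temperature reagent step.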

[3] = qHTS assay to identify small molecule agonists of the estrogen related receptor (ERR) signaling pathway (AID 1224820)
How it was run: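 Quantitative HTS of the LOPAC library used NTP ERR reporter cells treated 18 h at 37 C. Signal is luminescence after One-Glo addition and a 30 min room-temperature incubation.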

[4] = tested on: estrogen-related receptor alpha (ERRalpha) with PGC-1alpha coactivator, human; assay: qHTS assay to identify small molecule antagonists of the estrogen related receptor signaling pathway with the pleiotropic PPARgamma coactivator (PGC) (AID 1224821; calls by dose curve; further: nearly all actives have a fitted effect of over 50% in size; further: potency means the concentration at half of the fitted maximal effect)
How it was run: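 Quantitative HTS for antagonism: PGC/ERR cells received compounds after 6 h attachment and were incubated 18 h at 37 C, with luminescence (One-Glo) as the endpoint.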

[5] = qHTS assay to identify small molecule agonists of the estrogen related receptor signaling pathway with the pleiotropic PPARgamma coactivator (PGC) (AID 1224823)
How it was run: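 Cell-based luciferase assay in the NTP-supplied PGC/ERR line, 2,000 cells/well; 18 h compound exposure at 37 C, luminescence after One-Glo.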

[6] = qHTS assay to identify small molecule antagonists of the estrogen related receptor signaling pathway with the pleiotropic PPARgamma coactivator (PGC) cell viability counter screen (AID 1224822; further: potency means the concentration at half of the fitted maximal effect;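 further: viability read after 17.5 h compound exposure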)
How it was run: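 qHTS format, DMSO compound stocks pin-transferred onto PGC/ERR cells 6 h after plating; 17.5 h exposure at 37 C, then CellTiter-Fluor fluorescence.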

[7] = qHTS assay to identify small molecule antagonists of the estrogen related receptor (ERR) signaling pathway from Tox21 library - cell viability counter screen (AID 1224834); further: nearly all actives have a fitted effect of over 30% in size; further: potency means the concentration at half of the fitted maximal effect
How it was run: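 Viability readout (CellTiter-Fluor fluorescence, 30 min at 37 C) multiplexed with the ERR assay; cells treated 17.5 h at 37 C with compounds delivered in DMSO.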

[8] = biological target: Luciferin 4-monooxygenase (Photinus pyralis) (UniProt P08659); assay: qHTS assay to identify small molecule inhibitors of firefly luciferase (AID 1224835); further: nearly all actives have a fitted effect of over 25% in size; further: potency means the concentration at half of the fitted maximal effect
How it was run: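 Inhibition of purified Photinus luciferase is measured by luminescence. Substrate levels (D-luciferin, ATP) sit at their KM values. Each compound is tested in a concentration series.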

[9] = biological target: Nuclear receptor subfamily 1 group I member 3 (Homo sapiens) (UniProt Q14994); assay: qHTS assay to identify small molecule agonists of the constitutive androstane receptor (CAR) signaling pathway (AID 1224839);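 further: HepG2 cells stably carrying human CAR and a CYP2B6 luciferase reporter; series mostly up to about 92 µM; nearly all actives have a fitted effect of over 15% in size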
How it was run: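 Cells were plated and incubated 4 hrs, then dosed with compounds at 15 concentrations. PK11195 was added to 0.75 uM final. After 24 hrs at 37 C, luciferase luminescence was measured.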

[10] = qHTS assay to identify small molecule antagonists of the estrogen related receptor signaling pathway with the pleiotropic PPARgamma coactivator (PGC) from Tox21 10K library (AID 1224841; call rule not given here; further: actives are mostly falling curves and most rising ones were filed inactive; nearly all actives have a fitted effect of over 50% in size; further: potency means the concentration at half of the fitted maximal effect)
How it was run: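 Compound exposure ran 18 hours at 37 C in PGC/ERR cells (2,000/well) that had first rested 6 hours in a 37 C/5% CO2 incubator. Luciferase activity was then detected with One-Glo after a 30-minute room-temperature step.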

[11] = qHTS assay to identify small molecule agonists of the constitutive androstane receptor (CAR) signaling pathway - cell viability counter screen (AID 1224836); further: series mostly up to about 92 µM; nearly all actives have a fitted effect of over 45% in size
How it was run: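 Cells were seeded and incubated 4 hrs. Compounds were added across 15 concentrations together with PK11195 at 0.75 uM final. Plates were incubated 23 hrs at 37 C. CellTiter-Fluor was added and fluorescence measured.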

[12] = qHTS assay to identify small molecule antagonists of the constitutive androstane receptor (CAR) signaling pathway - cell viability counter screen (AID 1224837); further: series mostly up to about 92 µM; nearly all actives have a fitted effect of over 45% in size
How it was run: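 Fluorescence from CellTiter-Fluor served as the viability signal. Human hepatoma HepG2 cells stably bearing hCAR and CYP2B6-2.2kb received compound plus CITCO (50 nM final) for 23 hr.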

[13] = biological target: Nuclear receptor subfamily 1 group I member 3 (Homo sapiens) (UniProt Q14994); assay: qHTS assay to identify small molecule antagonists of the constitutive androstane receptor (CAR) signaling pathway (AID 1224838);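 further: HepG2 cells stably expressing hCAR with CYP2B6 luciferase reporter stimulated by CITCO; nearly all actives have a fitted effect of over 40% in size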
How it was run: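 Quantitative HTS in double-stable HepG2-CYP2B6-hCAR cells. After 4 h plating, cells get compound (15 concentrations) and CITCO at 50 nM final, incubate 24 h at 37 C, then ONE-Glo luminescence is read.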

[14] = qHTS assay to identify small molecule antagonists of the estrogen related receptor signaling pathway with the pleiotropic PPARgamma coactivator (PGC) from Tox21 10K library - cell viability counter screen (AID 1224840; active means well fitted cell-killing curve with a large enough effect in the repeat runs, not every such curve was filed as active; further: nearly all actives have a fitted effect of over 40% in size)
How it was run: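 Compounds in DMSO, alongside positive and negative controls, were pinned onto PGC/ERR cells (2,000 per well). Exposure lasted 17.5 hours at 37 C, followed by a 30-minute CellTiter-Fluor incubation and fluorescence reading.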

[15] = qHTS assay to identify small molecule agonists of the estrogen related receptor signaling pathway with the pleiotropic PPARgamma coactivator (PGC) from Tox21 10K library (AID 1224842); further: nearly all actives have a fitted effect of over 15% in size
How it was run: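 Luminescence from One-Glo (30 min, room temperature) measured after PGC/ERR cells had 18 h at 37 C with pinned compound (23 nL in DMSO). Cells had been seeded at 2,000 per well and pre-incubated 6 h.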

[16] = biological target: Thyrotropin receptor (Homo sapiens) (UniProt P16473); assay: qHTS assay to identify small molecule agonists of the thyroid stimulating hormone receptor (TSHR) signaling pathway (AID 1224843; calls by dose curve; further: nearly all actives have a fitted effect of over 45% in size)
How it was run: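 HEK293 cells stably bearing the thyrotropin receptor were plated at 800 cells/well and challenged with compound (30 min, RT). Accumulated cAMP was quantified via cAMP-d2 competing for cryptate-tagged antibody.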

[17] = qHTS assay to identify small molecule agonists of the hypoxia (HIF-1) signaling pathway - cell viability counter screen (AID 1224844; calls by dose curve; further: nearly all actives have a fitted effect of over 50% in size)
How it was run: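 Luminescent ATP content (CellTiter-Glo, 30 min, room temperature) served as the viability measure in HRE-bla ME-180 cells exposed to compounds for 17 hrs in low-serum medium (0.5% dialyzed FBS).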

[18] = qHTS assay to identify small molecule agonists of H2AX (AID 1224845; active means well fitted activation curve with a large enough effect in the signal ratio in the repeat runs, not every such curve was filed as active; the % refers to the signal ratio)
How it was run: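 Phospho-H2AX Ser139 measured by HTRF (ex 320 nm; em 665 and 620 nm) after 24 hr antibody incubation. Compounds, 15 concentrations, 0.76% DMSO, were applied to CHO-K1 cells for 3hr at 37C before lysis.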

[19] = qHTS assay to identify small molecule agonists of H2AX - cell viability counter screen (AID 1224847; calls by dose curve; further: top concentration of the series differs between compounds; nearly all actives have a fitted effect of over 30% in size)
How it was run: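 Cytotoxicity counter screen in wild-type CHO-K1 cells: a 3 hr compound treatment at 37C across 15 concentrations, followed by CellTiter-Glo luminescence to gauge viable cells.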

Measured: Potency

Nuclear receptor subfamily 1 group I member 3 (Homo sapiens), sequence (Q14994 whole entry, looked up): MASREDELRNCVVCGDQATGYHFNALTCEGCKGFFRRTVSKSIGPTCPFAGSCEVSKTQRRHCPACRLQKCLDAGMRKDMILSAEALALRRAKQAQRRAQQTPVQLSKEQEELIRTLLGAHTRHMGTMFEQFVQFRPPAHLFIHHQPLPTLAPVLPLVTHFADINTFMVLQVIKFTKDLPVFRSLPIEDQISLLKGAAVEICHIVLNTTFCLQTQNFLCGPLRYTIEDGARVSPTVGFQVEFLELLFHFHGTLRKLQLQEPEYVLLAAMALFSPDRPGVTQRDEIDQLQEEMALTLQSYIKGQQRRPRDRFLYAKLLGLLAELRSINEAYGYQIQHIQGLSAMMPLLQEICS
Luciferin 4-monooxygenase (Photinus pyralis), sequence (P08659 whole entry, looked up): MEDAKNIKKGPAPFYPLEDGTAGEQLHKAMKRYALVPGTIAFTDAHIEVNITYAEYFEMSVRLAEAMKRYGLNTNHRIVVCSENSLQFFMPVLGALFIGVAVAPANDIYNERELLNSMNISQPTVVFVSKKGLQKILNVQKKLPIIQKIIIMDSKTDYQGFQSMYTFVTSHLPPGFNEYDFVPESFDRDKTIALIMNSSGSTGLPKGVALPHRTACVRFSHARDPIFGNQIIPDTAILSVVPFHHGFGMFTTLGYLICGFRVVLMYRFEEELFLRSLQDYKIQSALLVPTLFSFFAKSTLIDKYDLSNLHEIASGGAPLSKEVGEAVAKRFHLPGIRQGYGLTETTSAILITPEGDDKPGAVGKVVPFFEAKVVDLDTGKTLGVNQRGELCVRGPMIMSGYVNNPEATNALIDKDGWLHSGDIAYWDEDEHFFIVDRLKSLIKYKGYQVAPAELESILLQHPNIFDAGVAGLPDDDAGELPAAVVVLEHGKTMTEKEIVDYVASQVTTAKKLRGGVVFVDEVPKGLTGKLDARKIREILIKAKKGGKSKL
Thyrotropin receptor (Homo sapiens), sequence (P16473 whole entry, looked up): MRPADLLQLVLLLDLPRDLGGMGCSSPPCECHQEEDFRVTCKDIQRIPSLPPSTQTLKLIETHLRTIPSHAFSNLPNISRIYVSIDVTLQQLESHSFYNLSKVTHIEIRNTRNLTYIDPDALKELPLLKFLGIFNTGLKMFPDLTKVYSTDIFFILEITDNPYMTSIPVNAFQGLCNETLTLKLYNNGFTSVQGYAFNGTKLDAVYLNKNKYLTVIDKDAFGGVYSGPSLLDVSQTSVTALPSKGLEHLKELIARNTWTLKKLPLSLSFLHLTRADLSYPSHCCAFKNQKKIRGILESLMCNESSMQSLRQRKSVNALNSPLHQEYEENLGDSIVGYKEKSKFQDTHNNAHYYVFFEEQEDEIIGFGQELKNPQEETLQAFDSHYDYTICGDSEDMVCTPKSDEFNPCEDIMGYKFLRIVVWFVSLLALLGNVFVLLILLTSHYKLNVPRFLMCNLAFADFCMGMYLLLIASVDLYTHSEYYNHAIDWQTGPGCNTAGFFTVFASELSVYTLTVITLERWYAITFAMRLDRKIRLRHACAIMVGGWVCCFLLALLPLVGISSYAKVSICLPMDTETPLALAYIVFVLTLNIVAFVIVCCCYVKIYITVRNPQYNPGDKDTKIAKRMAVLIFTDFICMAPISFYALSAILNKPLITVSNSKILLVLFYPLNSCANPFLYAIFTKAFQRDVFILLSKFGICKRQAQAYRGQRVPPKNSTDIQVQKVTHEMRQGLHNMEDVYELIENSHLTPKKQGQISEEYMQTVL

COc1cc(/C=C(\C#N)C(=O)Nc2nnc(C(F)(F)F)s2)ccc1OCc1ccc(C(F)(F)F)cc1C(F)(F)F
active: [2] 6.43 µM | [4] 3.48 µM
inactive: [1] | [3] | [5]

CSC(N)=NCCC[C@H](N)C(=O)O
inactive: [1] | [2] | [3] | [4] | [5]

Nc1nc(N)c2nc(CNc3ccc(C(=O)NC(CCC(=O)O)C(=O)O)cc3)cnc2n1 (stereo unspecified)
inactive: [1] | [3] | [5]
active: [2] 0.0438 µM | [4] 0.0619 µM

CN1CC(O)C(O)C(O)C1CO (stereo unspecified)
inactive: [1] | [2] | [3] | [4] | [5]

NCC(O)C1CCCCCCC1 (stereo unspecified)
inactive: [1] | [2] | [3] | [4] | [6] | [5]

CC(C)[C@@H]1CC[C@@H](C)C[C@@H]1P(=O)(c1ccccc1)c1ccccc1
inactive: [1] | [2] | [3] | [4] | [5]

O=c1cc(-c2ccccc2F)[nH]c2cc3c(cc12)OCO3
inactive: [1] | [2] | [3] | [6]

CO/N=C(\C(=O)N[C@@H]1C(=O)N2C(C(=O)O)=C(COC(C)=O)CS[C@H]12)c1csc(N)n1 (stereo in doubt)
inactive: [1] | [2] | [3] | [6]

NC(=O)C(=O)O
inactive: [1] | [2] | [3] | [6] | [5]

CC(=O)NNC(=O)N1Cc2ccccc2Oc2ccc(Cl)cc21
inactive: [1] | [2] | [3] | [4] | [6] | [5]

Cn1c(=O)c2c(nc(/C=C/c3cccc(Cl)c3)n2C)n(C)c1=O
inactive: [1] | [2] | [3] | [4] | [5]

O[Si](CCCN1CCCCC1)(c1ccc(F)cc1)C1CCCCC1 (stereo unspecified)
inactive: [1] | [2] | [3] | [4] | [5]

CCCC(=O)c1cc(O)c(O)cc1O
active: [7] 43.3 µM | [8] 31.7 µM | [10] 61.1 µM
inactive: [1] | [2] | [3] | [4] | [5] | [9]

Cc1cc(NC2CCCCC2)nc(-n2nc(C)cc2C)n1
active: [2] 10.2 µM | [4] 0.694 µM
inactive: [1] | [3] | [5]

CCOC(=O)C1=C(O)C(=O)N(Cc2ccccc2)C1
inactive: [1] | [2] | [3] | [6] | [5]

CC(=O)O[C@H]1C[C@@H]2CC[C@@H]3[C@H](CC[C@@]4(C)[C@H]3C[C@H]([N+]3(C)CCCCC3)[C@@H]4OC(C)=O)[C@@]2(C)C[C@@H]1[N+]1(C)CCCCC1
inactive: [1] | [2] | [3] | [6] | [5]

O=C(O)/C(=C/c1c(C(=O)O)[nH]c2cc(Cl)cc(Cl)c12)c1ccccc1
inactive: [1] | [2] | [3] | [4] | [6] | [5]

NC(N)=NCCCCN=C(N)N
inactive: [1] | [2] | [4] | [6]

CN(C)c1nc(N)c(C(=O)N=C(N)N)nc1Cl
inactive: [1] | [2] | [3] | [5]

Cn1ccnc1
not listed: [4]
inactive: all other assays above

COc1cc(SC)ccc1C(=O)N1CCC(Cc2ccccc2)CC1
active: [2] 20.3 µM
inactive: [1] | [3] | [5]

CC[C@H]1OC(=O)[C@H](C)[C@@H](O[C@H]2C[C@@](C)(OC)[C@@H](O)[C@H](C)O2)[C@H](C)[C@@H](O[C@@H]2O[C@H](C)C[C@H](NC)[C@H]2O)[C@](C)(O)C[C@@H](C)CN(C)[C@H](C)[C@@H](O)[C@]1(C)O
inactive: [1] | [2] | [3] | [5]

CC(N)=NCCCC[C@@H](N)C(=O)O
inactive: [1] | [2] | [3] | [6] | [5]

O=C(N[C@@H](Cc1ccccc1)C(=O)CCl)OCc1ccccc1
inactive: [5]
active: [1] 19.6 µM | [2] 21.1 µM | [4] 16.8 µM | [6] 16.8 µM

Cn1c(=O)c2[nH]c(-c3ccccc3)nc2n(C)c1=O
inactive: [1] | [2] | [3] | [5]

CN(C)CCCc1cc(C(=O)Nc2ccc(-c3ccncc3)cc2)ccc1O
inactive: [1] | [2] | [3] | [6] | [5]

CN=c1nc(-c2ccccc2)n(-c2ccccc2)s1
inactive: [1] | [2] | [3] | [5]

NC(=O)c1cc[n+](CC2=C(C(=O)O)N3C(=O)[C@@H](NC(=O)[C@@H](c4ccccc4)S(=O)(=O)[O-])[C@H]3SC2)cc1
inactive: [1] | [2] | [4] | [6]

CO[C@H]1O[C@@H]2O[C@]3(C)CC[C@@H]4[C@@H](C)CC[C@H]([C@H]1C)[C@]24OO3
active: [2] 0.531 µM
inactive: [1] | [3] | [6] | [5]
